Source: PubChem BioAssay AID588674 (Broad Institute, 2011)
Hit rate of the full screen: of about 360,000 compounds, about 1,800 (0.5%) were called active.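 The calls were made as follows: active = mean inhibition of at least 75% with every replicate also reaching 75%; inconclusive = mean inhibition at least 75% but some replicate below; inactive = mean inhibition below 75%.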 Only a selection was taken, and actives are over-represented in it overall.

Experiment: reduction of Shn3 3'UTR firefly luciferase signal, primary screen, Schnurri-3 inhibitor project, cell-based, Clone20 osteoblasts, set 2 (AID 588674);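 also: 0% = median of neutral control wells and 100% = pilot-screen positive control compound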
Conditions: Clone20 osteoblast Shn3 3'UTR firefly luciferase, 24 h; at 12.5 µM; hits give high values

Question: Which inhibition does the source give for `CCCCCCCCCCCCn1ccc(=N)cc1` here?
Answer: 90.6% (active)

Question: With `CC(=O)OC1C2(CC3N4C(=O)C5(CO)SSC4(CC31O)C(=O)N5C)OC(C)C(C)(C)C2=O` (stereo not given) as the compound, how does the inhibition read?
Answer: 98.1% (active)

Question: With `CCC(=O)c1ccc(OCC(=O)N2CCN(CC(=O)Nc3ccc(C)cc3)CC2)cc1` as the compound, how does the inhibition read?
Answer: 19.6% (inactive)

Question: For `CCN1C(=O)C(=Cc2c(C)n(CC(=O)NCC3CCCO3)c3ccccc23)C(=O)N(CC)C1=S` (stereo not given), which inhibition is on record?
Answer: 1.7% (inactive)

Question: Which inhibition does the source give for `CN1C2C=C(N(C(=O)c3ccc(Cl)cc3)c3ccccc3)CC1CC2` (stereo not given) here?
Answer: -7.65% (inactive)

Question: With `O=C1C2CCN(CC2)C1(CO)CO` as the compound, how does the inhibition read?
Answer: -25.5% (inactive)

Question: Which inhibition does the source give for `Cc1ccc(N2C(=O)NC(=O)C(CCc3ccncc3)(Cc3cccc(Cl)c3Cl)C2=O)cc1` (stereo not given) here?
Answer: -0.01% (inactive)

Question: Which inhibition does the source give for `Clc1ccc2nc3c(c(-c4ccccc4)c2c1)CNCC3` here?
Answer: 14.4% (inactive)

Question: For `CCC(C)(O)C(=O)OC1C(=O)OC2CC3C(C)=CC(=O)C(O)C3(C)C3C4(O)OCC23C1C(C)C4O` (stereo not given), which inhibition is on record?
Answer: 91.5% (active)

Question: For `C[C@]12CCC3C(CC[C@H]4[C@H](O)[C@H](O)CC[C@]34C)C1CCC2=O` (stereo not given in full), which inhibition is on record?
Answer: -16.7% (inactive)

Question: For `O=C(c1ccccc1)C(O)(CN1CCCCC1)c1ccccc1` (stereo not given), which inhibition is on record?
Answer: 5.93% (inactive)

Question: For `Cc1ccc(C2CN(C)CC2C(=O)c2ccc(F)cc2)cc1` (stereo not given), which inhibition is on record?
Answer: 6.66% (inactive)

Question: For `Cc1ccc(S(=O)(=O)N(C)c2ccc(C(=O)NCC3(N(C)C)CCCCC3)cc2)cc1`, which inhibition is on record?
Answer: -2.63% (inactive)

Question: With `Nc1ccc(C(=O)N/N=C2/CN3CCC2CC3)cc1` as the compound, how does the inhibition read?
Answer: -22.5% (inactive)

Question: For `O=C1NC(=O)C(CCc2ccccn2)(Cc2cccc(Cl)c2Cl)C(=O)N1c1ccc(Br)cc1` (stereo not given), which inhibition is on record?
Answer: 13.7% (inactive)
